From PubChem BioAssay (EPA / NIEHS)
Inconclusive results are not listed. Active and inactive are the calls of the source. The calls were made as follows, unless noted: active = hit-call score of the fitted dose curve at least 0.9, where 1 is the maximum; inactive = score below 0.9.

Legend:
[1] = CCTE_Shafer_MEA_acute_spike_number: CCTE's Neural Acute Assay for Total Number of Spikes, Shafer Lab (AID 2284008)
In short: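 Read-out is the total spike count over 40 min, expressed as percent change from each well's own pre-treatment baseline and fitted in the loss direction against DMSO. Rat cortical neurons were exposed at 0.03-40 uM on DIV 13 or 15.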

[2] = CCTE_Shafer_MEA_acute_firing_rate_mean: CCTE's Neural Acute Assay for Mean Firing Rate, Shafer Lab (AID 2284009);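 also: analyzed for loss of signal so actives lower firing rate relative to DMSO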
In short: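 Rat cortical neuron cultures matured to DIV 13 or 15, equilibrated 20 min at 37 C, then recorded 40 min for baseline. Compound (0.03-40 uM) added and a further 40 min recorded; percent change in mean firing rate calculated per well.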

[3] = CCTE_Harrill_HTTr_Viability_MCF7: CCTE's 6-hour Cell Viability Assessment for the High-Throughput Transcriptomics (HTTr) Platform, in MCF-7 cells cultured in DMEM + 10% fetal bovine serum, Harrill Lab (AID 2284010)
In short: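 Eight-point concentration series, six-hour exposure. Propidium iodide exclusion imaged to assess membrane integrity as a cytotoxicity readout; bidirectional fitting was done with DMSO as negative control and activity baseline.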

[4] = CCTE_Harrill_HTTr_Apoptosis_MCF7: CCTE's 6-hour Apoptosis Assessment for the High-Throughput Transcriptomics (HTTr) Platform, in MCF-7 cells cultured in DMEM + 10% fetal bovine serum, Harrill Lab (AID 2284011)
In short: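 MCF-7 (DMEM + 10% FBS), 384-well; 8-pt dilution series, 6 h chemical exposure; caspase-3/7 activation via CellEvent Caspase 3/7 Green, HCI; bidirectional fit vs DMSO.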

[5] = CCTE_Harrill_HTTr_CellCount_MCF7: CCTE's Cell Proliferation Assessment for the High-Throughput Transcriptomics (HTTr) Platform, Harrill Lab (AID 2284012; active = hit-call score of the fitted dose curve at least 0.9, where 1 is the maximum;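 also: count of Hoechst-stained nuclei per well by high-content imaging in MCF-7 cells; cells exposed to compound for six hours; intended direction is loss of nuclei count meaning fewer cells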)
In short: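 For this full-screen endpoint, MCF-7 cultures received eight compound dilutions for six hours. Well nuclei counts from Hoechst imaging were analyzed relative to DMSO.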

[6] = CCTE_Shafer_MEA_acute_burst_number: CCTE's Neural Acute Assay for Single-Electrode Bursts, Shafer Lab (AID 2284013)
In short: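 Percent change in single-electrode burst number per well, from 40-min recordings taken before and after adding compound (0.03-40 uM) to primary rat cortical neurons on MEA plates at DIV 13 or 15, 37 C.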

[7] = CCTE_Shafer_MEA_acute_burst_duration_mean: CCTE's Neural Acute Assay for Mean Burst Duration, Shafer Lab (AID 2284014);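 also: hits are decreases in mean burst duration relative to DMSO controls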
In short: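 Rat cortical cultures, DIV 13/15; 40 min baseline, then 40 min with compound (0.03-40 uM), 37 C. Spikes: 300-5000 Hz band-pass, 8x rms threshold. Read-out: % change in mean single-electrode burst duration, DMSO-referenced, loss direction.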

[8] = CCTE_Shafer_MEA_acute_per_burst_spike_number_mean: CCTE's Neural Acute Assay for Average Number of Spikes Per Burst, Shafer Lab (AID 2284015);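 also: hits are decreases in mean spikes per burst versus baseline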
In short: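 We recorded spontaneous network firing of rat cortical neurons for 40 min before and 40 min during exposure to compound at 0.03-40 uM, at 37 C. Spikes were detected adaptively at 8x rms noise, and the change in average spikes per burst was fitted against DMSO.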

[9] = CCTE_Shafer_MEA_acute_interburst_interval_mean: CCTE's Neural Acute Assay for Mean Interburst Interval, Shafer Lab (AID 2284016);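 also: percent change of mean interburst interval versus each well's own pre-dose baseline; curves fitted for decrease in interburst interval relative to DMSO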
In short: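 MEA recording of spontaneous network bursting in primary rat cortical cultures; mean interburst interval was compared before and after a 40-min compound exposure (0.03-40 uM) and expressed as percent change, relative to DMSO.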

[10] = CCTE_Shafer_MEA_acute_burst_percentage_mean: CCTE's Neural Acute Assay for Percentage of Spikes in a Burst, Shafer Lab (AID 2284017)
In short: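 Compounds were tested at 0.03-40 uM on primary rat cortical neuron networks grown over microelectrodes, with at least three wells per compound. Spontaneous firing was recorded for 40 min before and 40 min after dosing, and the change in burst percentage was computed per well.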

[11] = CCTE_Shafer_MEA_acute_burst_percentage_std: CCTE's Neural Acute Assay for Standard Deviation of Burst Percentage, Shafer Lab (AID 2284018);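 also: fitted in the negative direction so actives lower burst percentage SD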
In short: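 Rat primary cortical neurons on 48-well MEAs, DIV 13 or 15, 37 C. 40-min baseline then 40-min recording with compound (0.03-40 uM); well-level SD of per-electrode burst spike percentage, expressed as percent change from baseline.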

[12] = CCTE_Shafer_MEA_acute_per_network_burst_spike_number_mean: CCTE's Neural Acute Assay for Average Number of Spikes in a Network Burst, Shafer Lab (AID 2284019);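 also: curve fitted for loss of signal so actives reduce spikes per network burst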
In short: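 Rat cortical cultures, DIV 13/15; spike threshold 8x rms noise, 300-5000 Hz band-pass, 12.5 kHz sampling; wells need >/= 10 active electrodes. Compound 0.03-40 uM, 40 min, 37 C; % change vs own baseline, DMSO negative control.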

[13] = CCTE_Shafer_MEA_acute_per_network_burst_spike_number_std: CCTE's Neural Acute Assay for Standard Deviation of Number of Spikes in a Network Burst, Shafer Lab (AID 2284020);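 also: fitted for decrease in spike-number SD versus DMSO so actives lower it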
In short: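 Rat cortical cultures, DIV 13/15, 37 C; 20-min stabilisation, 40-min baseline, compound 0.03-40 uM, 40-min re-record. Spikes detected at 8x rms noise (300-5000 Hz band-pass). Readout: % change from baseline in per-burst spike-number SD.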

[14] = CCTE_Shafer_MEA_acute_per_network_burst_electrodes_number_mean: CCTE's Neural Acute Assay for Mean Number of Electrodes in a Network Burst, Shafer Lab (AID 2284021);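 also: curves fitted for decreases only so hits reduce electrodes per burst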
In short: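 Primary rat cortical networks, mwMEA, 37 C. 20 min stabilization, 40 min baseline, compound 0.03-40 uM, 40 min re-record. Wells need >=10 active electrodes; percent change per well, negative fitting direction.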

[15] = CCTE_Shafer_MEA_acute_network_burst_percentage: CCTE's Neural Acute Assay for Percentage of Network Bursts, Shafer Lab (AID 2284022);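 also: curves fitted for loss so actives lower network burst percentage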
In short: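 Readout is the fraction of spikes falling in network bursts, expressed as per-well percent change from a 40-min pre-exposure baseline. Primary rat cortical neurons on MEA were exposed to 0.03-40 uM compound on DIV 13 or 15 and recorded for 40 min at 37 C.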

[16] = CCTE_Shafer_MEA_acute_cross_correlation_area: CCTE's Neural Acute Assay for Area of Cross Correlation, Shafer Lab (AID 2284024);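 also: area under pooled inter-electrode spike cross-correlation near zero lag as percent change from own baseline; curves fitted for loss of cross-correlation area so actives lower synchrony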
In short: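 Plates equilibrated 20 min at 37 C, then 40 min baseline was recorded, compound was added (0.03-40 uM), and a further 40 min was recorded. Wells needed ≥10 active electrodes (≥5 spikes/min) on exposure day.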

[17] = CCTE_Shafer_MEA_acute_cross_correlation_HWHM: CCTE's Neural Acute Assay for Cross Correlation at Half Width at Half Maximum, Shafer Lab (AID 2284026);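 also: percent change per well from pre-dose baseline in spike cross-correlogram half width; hits are a decrease in cross-correlogram half width relative to DMSO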
In short: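 Rat cortical neuron cultures on microelectrode arrays were equilibrated 20 min at 37 C, recorded 40 min at baseline, then 40 min after compound addition (0.03-40 uM, ≥3 wells). Spikes were detected at 8x rms noise after 300-5000 Hz band-pass filtering.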

[18] = CCTE_Shafer_MEA_acute_synchrony_index: CCTE's Neural Acute Assay for Synchrony, Shafer Lab (AID 2284027);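 also: network synchrony index of spontaneous spiking in primary rat cortical neurons on MEAs; fitted for loss of signal so actives lower synchrony relative to DMSO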
In short: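 Acute exposure of rat primary cortical neurons (DIV 13 or 15) at 0.03-40 uM. Synchrony index, 40 min before vs after, as % change relative to DMSO control.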

[19] = CCTE_Shafer_MEA_dev_firing_rate_mean: CCTE's Neural Network Formation Assay for Mean Firing Rate, Shafer Lab (AID 2284031)
In short: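 Extracellular spike frequency, AUC over DIV 5–12 recordings, in rat cortical neuron MEA cultures dosed from plating; loss direction vs DMSO.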

[20] = CCTE_Shafer_MEA_dev_per_burst_spike_percent: CCTE's Neural Network Formation Assay for Percent of Spikes in a Burst, Shafer Lab (AID 2284032);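 also: fitted as a decrease in burst spike percentage below DMSO baseline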
In short: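 Value is trapezoidal AUC over recordings on days 5, 7, 9 and 12 of the well-mean fraction of spikes falling in single-electrode bursts; rat cortical cultures exposed continuously from plating, treatment renewed DIV 5 and 9, fitted downward against DMSO.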

[21] = CCTE_Shafer_MEA_dev_active_electrodes_number: CCTE's Neural Network Formation Assay for Number of Active Electrodes, Shafer Lab (AID 2284040; active = hit-call score of the fitted dose curve at least 0.9, where 1 is the maximum;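 also: potency for loss of active electrodes versus DMSO so lower counts are hits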)
In short: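 Developing rat cortical networks on MEAs, exposed DIV 0–12. Value is the AUC of active-electrode counts (≥5 spikes/min) from days 5, 7, 9, 12, relative to DMSO.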

[22] = CCTE_Shafer_MEA_dev_burst_rate: CCTE's Neural Network Formation Assay for Burst Rate, Shafer Lab (AID 2284042)
In short: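 Developmental network assay measuring how 12-day exposure of rat cortical neuron cultures alters bursting on extracellular MEA recordings. Values are AUC of well-mean burst rate across four recording days, relative to DMSO vehicle.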

[23] = CCTE_Shafer_MEA_dev_bursting_electrodes_number: CCTE's Neural Network Formation Assay for Number of Bursting Electrodes, Shafer Lab (AID 2284043; active = hit-call score of the fitted dose curve at least 0.9, where 1 is the maximum;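 also: potency is for loss of bursting electrodes relative to DMSO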)
In short: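 Rat cortical primary neurons, 48-well MEA, 16 electrodes/well; dosing DIV 0–12, re-dosed with full media change DIV 5, 9. Recordings DIV 5/7/9/12, AxIS adaptive spike detector; bursting electrode = ≥1 burst/2 min. AUC across days; loss of signal vs DMSO.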

[24] = CCTE_Shafer_MEA_dev_per_burst_interspike_interval: CCTE's Neural Network Formation Assay for Burst Interspike Interval, Shafer Lab (AID 2284044);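 also: potency for a decrease of within-burst interspike interval below DMSO level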
In short: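 Neurons from rat cortex plated onto PEI-coated MEA wells with laminin […] at 1.5 x 10^5 cells/well, then treated from day 0. Media and compound fully replaced on DIV 5 and 9. Extracellular spontaneous firing recorded four times; interspike interval per burst summarised as AUC.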

[25] = CCTE_Shafer_MEA_dev_burst_duration_mean: CCTE's Neural Network Formation Assay for Mean Burst Duration, Shafer Lab (AID 2284045)
In short: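 Rat cortical cultures, 1.5 x 10^5 cells/well with laminin drop; continuous dosing days 0–12, media plus treatment refreshed DIV 5, 9. AxIS adaptive spike detection; mean single-electrode burst duration, AUC over four recordings, negative direction vs DMSO.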

[26] = CCTE_Shafer_MEA_dev_inter_network_spike_interval_mean: CCTE's Neural Network Formation Assay for Mean Inter-network Spike Interval, Shafer Lab (AID 2284047)
In short: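 Compound was given at plating to primary rat cortical neurons and renewed with full medium changes on DIV 5 and 9. Extracellular activity was recorded on days 5, 7, 9, 12; AUC values were fitted for loss relative to DMSO control.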

[27] = CCTE_Shafer_MEA_dev_network_spike_number: CCTE's Neural Network Formation Assay for Number of Network Spikes, Shafer Lab (AID 2284048);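 also: synchronized bursts across electrodes counted on days 5 7 9 12 and integrated as AUC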
In short: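 Rat cortical primary cultures on 48-well MEA (16 electrodes/well); continuous exposure DIV 0–12, full medium and treatment exchange DIV 5, 9. Readout: network spike count, AxIS adaptive detection, recordings DIV 5/7/9/12 collapsed to AUC; loss-of-signal fit, DMSO baseline.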

[28] = CCTE_Shafer_MEA_dev_network_spike_peak: CCTE's Neural Network Formation Assay for Mean Number of Electrodes in Network Spike, Shafer Lab (AID 2284049);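 also: fitted for loss of signal meaning fewer electrodes in network spikes than DMSO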
In short: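 Network-spike peak electrode count from recordings on days 5, 7, 9 and 12 was combined as trapezoidal area under the curve. Rat cortical cultures were treated continuously from plating, with compound renewed at each feed (DIV 5, 9); fits versus DMSO.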

[29] = CCTE_Shafer_MEA_dev_spike_duration_mean: CCTE's Neural Network Formation Assay for Mean Spike Duration, Shafer Lab (AID 2284051);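 also: mean network spike duration pooled as area under curve over DIV 5 to 12 recordings; potency for a decrease in mean network spike duration versus DMSO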
In short: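 With DMSO as baseline, loss of mean network spike duration was scored from extracellular recordings of rat cortical neurons on MEA plates. Exposure spanned plating to DIV 12; the four recording days were collapsed into one AUC value.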

[30] = CCTE_Shafer_MEA_dev_network_spike_duration_std: CCTE's Neural Network Formation Assay for Standard Deviation of Network Spike Duration, Shafer Lab (AID 2284052);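 also: area under curve of spike duration SD across recording days 5 to 12; hits are decreases in network spike duration SD versus DMSO vehicle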
In short: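 Developing networks of rat cortical neurons were exposed over twelve days in vitro on 48-well MEA plates. Trapezoidal AUC of recordings (DIV 5–12) was analysed for signal loss relative to DMSO vehicle.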

[31] = CCTE_Shafer_MEA_dev_per_network_spike_spike_number_mean: CCTE's Neural Network Formation Assay for Mean Number of Spikes in a Network Spike, Shafer Lab (AID 2284053);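 also: fitted as decrease in spikes per network spike relative to DMSO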
In short: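 First, rat cortical cells (1.5 x 10^5/well) were seeded onto MEA wells; second, dosing began at plating and was refreshed on DIV 5 and 9; finally, network-spike spike counts across DIV 5–12 were summarized as AUC.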

[32] = CCTE_Shafer_MEA_dev_per_network_spike_spike_percent: CCTE's Neural Network Formation Assay for Percent of Spikes in a Network Spike, Shafer Lab (AID 2284054)
In short: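 Read-out: percent of spikes falling in a 0.05 s window at network-spike peak, from spontaneous MEA recordings on days 5, 7, 9 and 12; trapezoidal AUC; loss of signal versus DMSO. Rat cortical cultures, compound present throughout.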

Measured: AC50

O=C1CC2(CCCC2)CC(=O)N1CCCCN1CCN(c2ncccn2)CC1
active: [12] 1.01 µM | [14] 2.98 µM | [20] 15 µM | [21] 9.97 µM | [23] 15 µM | [24] 2.98 µM | [28] 15 µM | [29] 15 µM | [31] 21.6 µM
inactive: all other assays above
